Assay results published in PubChem BioAssay (NCI).
The panel holds about 83,000 compounds, 20% with a hit somewhere; the sample as a whole holds those more often.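 For each line, cells grew in 96-well plates with the test compound present at a single concentration for 48 hours.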 Unmarked numbers belong to inactive results. Activity calls are given as the source filed them. The calls were made as follows: active = growth percent below 10; inactive = the rest.

What was measured:
Assay in all cases: NCI-60 one-dose screen, 48 h (100 = growth as untreated, 0 = no growth, -100 = all killed)
Conditions in all cases: 10 µM unless noted
[1] = system: SR leukemia
[2] = system: RPMI-8226 leukemia
[3] = system: OVCAR-8 ovarian
[4] = system: OVCAR-5 ovarian
[5] = system: OVCAR-4 ovarian
[6] = system: SK-OV-3 ovarian
[7] = system: IGROV1 ovarian
[8] = system: OVCAR-3 ovarian
[9] = system: HS 578T breast
[10] = system: NCI/ADR-RES ovarian
[11] = system: T-47D breast
[12] = system: MDA-MB-435 melanoma
[13] = system: SW-620 colon
[14] = system: MCF7 breast
[15] = system: HCT-116 colon
[16] = system: HCC-2998 colon
[17] = system: KM12 colon

Row | SMILES | growth [1] | growth [2] | growth [3] | growth [4] | growth [5] | growth [6] | growth [7] | growth [8] | growth [9] | growth [10] [%] | growth [11] | growth [12] | growth [13] | growth [14] | growth [15] | growth [16] | growth [17]
1 | CCOC(=O)C1CSC(C)(C(=O)OCC)N1 (configuration not stated) | 97.3% | 96.3% | 110% | 98.2% | 109% | 91.7% | 104% | 100% | 112% | 101 | 99.8% | 103% | 104% | 93.4% | 96.6% | 101% | 107%
2 | COc1cc(NC(=O)c2cc(OC)c3ccn(C)c3c2)cc2c1C[C@]1(C)CC[C@@H](O)C(C)(C)[C@H]1O2 | 19.2% | -16.6% (active) | 75.8% | 81.4% | 84.6% | 53% | 68% | 80.7% | 10.2% | 82.6 | 57.5% | 64% | 57.7% | 38.5% | 43.6% | 74.6% | 65.3%
3 | COC(=O)CCCNS(=O)(=O)c1cc(C(=O)Nc2ccc(NC(=O)c3cc(S(=O)(=O)NCCCC(=O)OC)c(O)c(O)c3O)cc2)c(O)c(O)c1O | 70.4% | 96% | 73.6% | 107% | 98.3% | 83.8% | 100% | 102% | 100% | 94.2 | 97.2% | 1.35% (active) | 95.8% | 73.7% | 76.9% | 93.4% | 96%
4 | CCCC(C)(C)COC(=O)c1cccc(N)c1 | 92.8% | 108% | 84.2% | 114% | 117% | 94.1% | 103% | 102% | 99.3% | 102 | 92% | 111% | 104% | 91.7% | 84.9% | 96.9% | 106%
5 | COCCNC(C(=O)c1ccccc1)c1ccccc1 (configuration not stated) | 109% | 98.4% | 97.7% | 95.1% | 105% | 101% | 102% | 104% | 100% | 107 | 92.1% | 103% | 101% | 95.3% | 99.9% | 107% | 104%
6 | C#CCn1c(-c2cc(OC)c(OC)cc2Br)nc(-c2ccccc2)c1-c1ccccc1 | 16.4% | 48.9% | 57.4% | 77.5% | 63.2% | 16% | 40.9% | 9.74% (active) | 66.8% | 10.2 | 39.3% | 6.82% (active) | 23.9% | 19.4% | 19.9% | 66.8% | 20%
7 | Cc1cc[n+](CCCC[n+]2ccc(C)cc2)cc1 | 97.3% | 94.2% | 108% | 104% | 114% | 116% | 99.7% | 106% | 104% | 97.8 | 105% | 102% | 103% | 96.3% | 100% | 103% | 90.5%
8 | N#CC(C#N)=C(C#N)c1c[nH]c2ccccc12 | 58.1% | 68.4% | 87.7% | 102% | 73.5% | 82.7% | 75.2% | 74.7% | 87.7% | 96.1 | 60.8% | 95.6% | 62.4% | 74.7% | 85.4% | 106% | 102%
9 | O=C1COc2ccccc2C(=O)N1CCCCNc1ccccc1 | 84.8% | 28.3% | 93.9% | 107% | 112% | 84.8% | 99.9% | 105% | 108% | 94.6 | 73.3% | 98.1% | 92.3% | 82.8% | 77.4% | 94.5% | 79.9%
10 | Nc1nc(Nc2ccc(OCc3cccc(F)c3)cc2)c2c(n1)[nH]c1ccc(O)cc12 | -48.3% (active) | -37.5% (active) | -61.7% (active) | 0.474% (active) | -62.2% (active) | -1.21% (active) | -21.8% (active) | -86.4% (active) | -21.9% (active) | 32.3 | -59.8% (active) | -41% (active) | -49.5% (active) | -82.7% (active) | -97.1% (active) | -17.6% (active) | -48% (active)
11 | CC(C)(CCN=C(N)Nc1ccccn1)c1ccc(C(F)(F)F)cc1 | -41.3% (active) | -46.9% (active) | 15.7% | 37.4% | 22.3% | 42.5% | 11.9% | 32.1% | 62.1% | 31.4 | -29.7% (active) | 18.7% | -11.2% (active) | -11.2% (active) | -45% (active) | -25.1% (active) | 13.5%
12 | COc1ccc(/C(=C/c2cc(OC)c(OC)c(OC)c2)[N+](=O)[O-])cc1 | -11.2% (active) | -18.6% (active) | 13.4% | 98.6% | 37.3% | 91% | -4.79% (active) | -54.3% (active) | 97.9% | 33.8 | 6.27% (active) | 7.21% (active) | -31% (active) | 1.7% (active) | 11.8% | 91.5% | 15.5%
13 | [2H]c1nc(Nc2ncc(F)c(-c3cc(F)c4nc(C)n(C(C)C)c4c3)n2)c([2H])c([2H])c1CN1CCN(CC)CC1 | 11.7% | 34.7% | 74.3% | 49.8% | 66.1% | 35.7% | 39.1% | 73.1% | 29.9% | 71 | 71.8% | 51.9% | 33.8% | 25.9% | 20.6% | 64.1% | 31.9%
14 | CC(/C=C/C=C(\C)[C@H](O)[C@H](C)C(=O)O[C@H]1C[C@H](C)C=C2C=C[C@@]3(C)O[C@@H](O)CC(=O)[C@]3(C)[C@H]21)=C\C=C\C(=O)O | 1.43% (active) | 27.6% | 21.6% | 18.6% | 23% | 2.67% (active) | 5.48% (active) | 2.71% (active) | -3.26% (active) | 53.8 | -12.3% (active) | 8.57% (active) | 9.52% (active) | 3.12% (active) | 2.2% (active) | 7.5% (active) | 0.481% (active)
15 | CCOc1ccc(-n2c(-c3cc(OC)c(OC)c(OC)c3)nnc2-c2ccc(OC)cc2N)cc1 | 19.3% | 82.6% | 64.5% | 95.5% | 74.7% | 75.2% | 57.2% | 53.6% | 77.7% | 77.1 | 43.4% | 81.3% | 67.2% | 40.6% | 63.7% | 82.4% | 37.8%
16 | CC(C)CCC[C@@H](C)[C@H]1CC[C@H]2[C@@H]3CC=C4N(c5ccccc5)C(=O)CC[C@]4(C)[C@H]3CC[C@]12C | 92.4% | 97.8% | 109% | 102% | 103% | 103% | 99.1% | 92.1% | 109% | 98.9 | 95% | 100% | 99.8% | 89.5% | 99.2% | 102% | 105%
